Source: the supplement of paper PMC11732987, “Enantioselective OTUD7B fragment discovery through chemoproteomics screening and high-throughput optimisation” (Communications Chemistry, 2025)

Key:
Experiment in all cases: log2 ratio of Biotin-Ahx-Ub-VS probe labelling (fragment/DMSO); higher = less target engagement (more negative = stronger competition), active = hit call of the paper (q ≤ 0.05, log2 ratio ≤ -1)
Details in all cases: compound concentration: 200 uM; treatment time: 3 h
USP42 = molecular target: T1, USP42 (UniProt Q9H9J4)
T1 sequence (whole entry): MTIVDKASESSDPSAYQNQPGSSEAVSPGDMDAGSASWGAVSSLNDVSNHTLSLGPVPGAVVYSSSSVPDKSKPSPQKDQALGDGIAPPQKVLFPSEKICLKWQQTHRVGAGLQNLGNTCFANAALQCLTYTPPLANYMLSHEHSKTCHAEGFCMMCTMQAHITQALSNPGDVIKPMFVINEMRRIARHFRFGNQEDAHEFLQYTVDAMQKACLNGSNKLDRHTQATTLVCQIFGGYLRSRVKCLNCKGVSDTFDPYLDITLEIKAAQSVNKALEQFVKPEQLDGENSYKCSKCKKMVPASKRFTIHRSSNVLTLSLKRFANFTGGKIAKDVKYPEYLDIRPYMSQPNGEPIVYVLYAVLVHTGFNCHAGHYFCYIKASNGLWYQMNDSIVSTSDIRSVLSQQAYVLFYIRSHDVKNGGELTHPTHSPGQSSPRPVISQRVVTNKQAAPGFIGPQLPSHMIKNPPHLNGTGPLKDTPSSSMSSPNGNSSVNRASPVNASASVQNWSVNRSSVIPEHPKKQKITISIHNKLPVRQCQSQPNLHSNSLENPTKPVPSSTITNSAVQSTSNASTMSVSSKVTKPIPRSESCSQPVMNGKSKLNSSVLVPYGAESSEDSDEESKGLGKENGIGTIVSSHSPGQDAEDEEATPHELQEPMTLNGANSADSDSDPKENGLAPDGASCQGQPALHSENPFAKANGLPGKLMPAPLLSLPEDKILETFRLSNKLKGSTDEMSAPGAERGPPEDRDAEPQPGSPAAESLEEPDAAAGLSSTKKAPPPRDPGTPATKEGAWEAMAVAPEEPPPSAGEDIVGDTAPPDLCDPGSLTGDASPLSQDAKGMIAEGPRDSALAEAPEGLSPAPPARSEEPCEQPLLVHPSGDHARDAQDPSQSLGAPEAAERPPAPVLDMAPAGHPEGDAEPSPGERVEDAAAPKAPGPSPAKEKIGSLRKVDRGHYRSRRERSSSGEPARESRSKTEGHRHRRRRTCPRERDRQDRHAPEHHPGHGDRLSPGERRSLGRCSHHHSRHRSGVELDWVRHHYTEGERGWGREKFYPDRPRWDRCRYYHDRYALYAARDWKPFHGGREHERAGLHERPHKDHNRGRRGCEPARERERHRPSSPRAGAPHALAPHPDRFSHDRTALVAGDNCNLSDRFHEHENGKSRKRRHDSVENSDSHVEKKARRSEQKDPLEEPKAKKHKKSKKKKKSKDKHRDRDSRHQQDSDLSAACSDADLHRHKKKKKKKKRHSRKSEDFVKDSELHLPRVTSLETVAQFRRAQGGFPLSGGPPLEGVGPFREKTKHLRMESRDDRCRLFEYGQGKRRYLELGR
Method in brief: (§1)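 Each value is an average log2 ratio of fragment to vehicle, tested by unpaired t-test. The underlying Spectronaut label-free quantities were global-median-normalised, and only proteins with ≥2 unique peptides were included. Triplicate HEK293T lysate samples (495 µg) were exposed to fragment at 200 µM or vehicle for 3 h, then to Biotin-Ahx-Ub-VS at 0.5 µM final for 1 h, before NeutrAvidin enrichment of labelled DUBs, LysC and trypsin digestion, and diaPASEF LC-MS/MS.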

USP46 = USP46 (UniProt P62068)
Method in brief: as §1

USP47 = molecular target: T2, USP47 (UniProt Q96K76)
T2 sequence (whole entry): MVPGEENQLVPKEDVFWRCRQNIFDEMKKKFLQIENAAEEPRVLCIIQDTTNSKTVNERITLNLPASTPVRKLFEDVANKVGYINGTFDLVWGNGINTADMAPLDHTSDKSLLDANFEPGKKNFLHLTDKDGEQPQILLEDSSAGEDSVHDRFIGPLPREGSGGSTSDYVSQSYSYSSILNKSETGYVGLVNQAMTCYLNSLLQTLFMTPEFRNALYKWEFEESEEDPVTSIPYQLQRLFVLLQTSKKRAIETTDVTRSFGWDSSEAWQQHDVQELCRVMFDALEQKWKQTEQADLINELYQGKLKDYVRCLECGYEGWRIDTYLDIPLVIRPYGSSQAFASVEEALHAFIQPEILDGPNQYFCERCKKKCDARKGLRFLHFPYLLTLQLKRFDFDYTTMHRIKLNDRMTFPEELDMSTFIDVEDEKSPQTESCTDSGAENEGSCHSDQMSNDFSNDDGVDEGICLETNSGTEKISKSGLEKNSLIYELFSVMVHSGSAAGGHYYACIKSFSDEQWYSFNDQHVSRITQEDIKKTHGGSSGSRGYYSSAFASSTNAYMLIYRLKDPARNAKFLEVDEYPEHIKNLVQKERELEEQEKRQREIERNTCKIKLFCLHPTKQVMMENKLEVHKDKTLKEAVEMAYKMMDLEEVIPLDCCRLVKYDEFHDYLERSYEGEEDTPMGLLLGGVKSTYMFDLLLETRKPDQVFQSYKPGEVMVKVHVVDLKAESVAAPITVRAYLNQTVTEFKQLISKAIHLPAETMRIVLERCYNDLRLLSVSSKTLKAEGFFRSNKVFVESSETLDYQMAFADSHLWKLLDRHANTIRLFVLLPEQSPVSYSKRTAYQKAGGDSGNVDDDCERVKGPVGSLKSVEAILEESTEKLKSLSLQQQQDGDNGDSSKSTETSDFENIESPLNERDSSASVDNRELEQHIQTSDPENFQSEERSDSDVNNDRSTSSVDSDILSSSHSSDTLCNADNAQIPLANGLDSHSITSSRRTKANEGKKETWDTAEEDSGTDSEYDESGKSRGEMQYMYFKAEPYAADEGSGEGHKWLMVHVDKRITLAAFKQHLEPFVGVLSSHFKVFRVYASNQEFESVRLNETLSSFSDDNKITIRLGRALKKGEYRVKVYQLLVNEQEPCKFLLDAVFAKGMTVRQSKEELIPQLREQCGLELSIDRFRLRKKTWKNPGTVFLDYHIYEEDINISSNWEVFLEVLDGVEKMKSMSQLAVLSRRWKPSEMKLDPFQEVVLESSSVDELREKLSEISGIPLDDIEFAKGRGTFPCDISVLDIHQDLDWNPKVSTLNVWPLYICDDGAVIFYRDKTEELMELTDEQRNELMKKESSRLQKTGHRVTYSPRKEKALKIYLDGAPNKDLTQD
Method in brief: as §1

USP48 = molecular target: T3, USP48 (UniProt Q86UV5)
T3 sequence (whole entry): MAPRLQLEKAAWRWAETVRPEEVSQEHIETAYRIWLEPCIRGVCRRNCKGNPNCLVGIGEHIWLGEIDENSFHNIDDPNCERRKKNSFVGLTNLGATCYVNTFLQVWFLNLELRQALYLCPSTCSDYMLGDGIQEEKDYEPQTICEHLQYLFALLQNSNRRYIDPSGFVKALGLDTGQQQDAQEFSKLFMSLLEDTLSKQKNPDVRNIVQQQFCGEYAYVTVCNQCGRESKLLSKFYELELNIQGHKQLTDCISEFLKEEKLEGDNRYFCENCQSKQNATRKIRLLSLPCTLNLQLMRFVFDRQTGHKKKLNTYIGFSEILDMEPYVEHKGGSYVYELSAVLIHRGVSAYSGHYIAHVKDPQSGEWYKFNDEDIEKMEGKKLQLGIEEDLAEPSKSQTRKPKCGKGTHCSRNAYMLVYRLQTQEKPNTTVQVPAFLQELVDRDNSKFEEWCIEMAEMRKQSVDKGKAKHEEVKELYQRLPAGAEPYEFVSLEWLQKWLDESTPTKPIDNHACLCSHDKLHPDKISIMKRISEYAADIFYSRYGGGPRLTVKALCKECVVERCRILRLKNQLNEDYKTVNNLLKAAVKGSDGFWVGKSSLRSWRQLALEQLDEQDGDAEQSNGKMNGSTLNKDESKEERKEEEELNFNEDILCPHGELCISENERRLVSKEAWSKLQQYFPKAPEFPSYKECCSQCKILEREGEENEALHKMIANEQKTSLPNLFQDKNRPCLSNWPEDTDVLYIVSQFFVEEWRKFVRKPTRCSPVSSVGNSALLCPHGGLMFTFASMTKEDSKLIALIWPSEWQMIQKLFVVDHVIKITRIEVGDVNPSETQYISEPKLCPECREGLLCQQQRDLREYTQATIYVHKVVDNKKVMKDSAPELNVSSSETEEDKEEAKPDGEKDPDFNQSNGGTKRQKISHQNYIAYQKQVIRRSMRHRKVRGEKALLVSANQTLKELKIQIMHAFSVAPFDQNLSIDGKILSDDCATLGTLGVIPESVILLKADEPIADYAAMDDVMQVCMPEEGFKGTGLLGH
Method in brief: as §1

USP5 = molecular target: T4, USP5 (UniProt P45974)
T4 sequence (whole entry): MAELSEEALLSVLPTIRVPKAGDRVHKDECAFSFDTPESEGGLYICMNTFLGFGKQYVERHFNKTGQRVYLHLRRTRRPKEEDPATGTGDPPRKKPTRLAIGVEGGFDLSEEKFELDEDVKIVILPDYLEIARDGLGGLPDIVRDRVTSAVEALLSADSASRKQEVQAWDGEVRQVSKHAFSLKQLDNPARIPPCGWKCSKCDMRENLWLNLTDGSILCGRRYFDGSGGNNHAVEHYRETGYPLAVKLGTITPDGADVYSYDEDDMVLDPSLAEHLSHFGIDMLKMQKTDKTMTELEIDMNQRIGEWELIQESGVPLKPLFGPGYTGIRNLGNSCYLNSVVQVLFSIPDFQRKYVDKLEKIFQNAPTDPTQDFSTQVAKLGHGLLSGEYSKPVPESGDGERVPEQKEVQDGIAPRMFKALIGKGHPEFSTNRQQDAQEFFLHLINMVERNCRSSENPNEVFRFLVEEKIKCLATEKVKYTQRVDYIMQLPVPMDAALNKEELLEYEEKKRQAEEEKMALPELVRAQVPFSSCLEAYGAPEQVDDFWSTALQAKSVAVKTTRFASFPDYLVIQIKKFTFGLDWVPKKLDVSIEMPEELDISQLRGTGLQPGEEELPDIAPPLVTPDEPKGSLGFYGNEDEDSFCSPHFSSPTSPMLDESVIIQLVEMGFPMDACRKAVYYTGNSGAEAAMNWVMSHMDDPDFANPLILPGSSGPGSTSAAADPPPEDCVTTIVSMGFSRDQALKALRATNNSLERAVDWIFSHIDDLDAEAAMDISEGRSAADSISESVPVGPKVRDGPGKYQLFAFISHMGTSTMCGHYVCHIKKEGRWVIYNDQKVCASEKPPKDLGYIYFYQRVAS
Method in brief: as §1

USP54 = USP54 (UniProt Q70EL1)
Method in brief: as §1

USP7 = USP7 (UniProt Q93009)
Method in brief: as §1

USP8 = molecular target: T5, USP8 (UniProt P40818)
T5 sequence (whole entry): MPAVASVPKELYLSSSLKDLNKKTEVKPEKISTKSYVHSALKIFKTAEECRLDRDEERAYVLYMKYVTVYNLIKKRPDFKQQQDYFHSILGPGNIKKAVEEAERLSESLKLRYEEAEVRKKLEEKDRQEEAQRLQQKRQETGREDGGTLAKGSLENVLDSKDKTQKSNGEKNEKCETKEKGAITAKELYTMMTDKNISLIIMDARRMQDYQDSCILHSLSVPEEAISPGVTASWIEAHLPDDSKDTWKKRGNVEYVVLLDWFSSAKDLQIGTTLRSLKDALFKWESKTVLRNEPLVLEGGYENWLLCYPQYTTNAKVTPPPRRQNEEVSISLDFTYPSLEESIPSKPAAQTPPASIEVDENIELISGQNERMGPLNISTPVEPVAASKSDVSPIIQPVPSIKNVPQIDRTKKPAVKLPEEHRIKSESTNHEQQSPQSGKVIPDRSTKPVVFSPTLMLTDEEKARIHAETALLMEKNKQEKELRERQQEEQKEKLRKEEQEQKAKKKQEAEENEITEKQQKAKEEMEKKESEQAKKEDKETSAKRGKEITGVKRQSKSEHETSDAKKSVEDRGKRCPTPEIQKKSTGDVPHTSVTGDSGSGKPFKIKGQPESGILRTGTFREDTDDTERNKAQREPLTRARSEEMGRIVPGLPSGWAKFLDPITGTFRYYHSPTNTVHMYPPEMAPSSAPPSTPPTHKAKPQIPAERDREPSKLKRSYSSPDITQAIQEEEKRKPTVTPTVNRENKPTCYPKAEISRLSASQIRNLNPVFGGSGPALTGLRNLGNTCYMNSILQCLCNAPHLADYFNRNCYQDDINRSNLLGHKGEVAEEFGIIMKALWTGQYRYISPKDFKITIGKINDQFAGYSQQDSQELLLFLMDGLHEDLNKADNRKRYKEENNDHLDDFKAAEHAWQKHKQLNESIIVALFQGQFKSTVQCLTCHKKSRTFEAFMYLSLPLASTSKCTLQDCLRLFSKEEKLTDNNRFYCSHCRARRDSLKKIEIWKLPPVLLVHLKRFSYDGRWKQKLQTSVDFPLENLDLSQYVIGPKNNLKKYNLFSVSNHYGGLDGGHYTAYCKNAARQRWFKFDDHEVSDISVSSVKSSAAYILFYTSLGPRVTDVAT
Method in brief: as §1

USP9X = USP9X (UniProt Q93008)
Method in brief: as §1

UniProt O00487 = molecular target: UniProt O00487
Method in brief: as §1

Measured: log2 ratio of Biotin-Ahx-Ub-VS probe labelling

USP54, sequence (Q70EL1 whole entry): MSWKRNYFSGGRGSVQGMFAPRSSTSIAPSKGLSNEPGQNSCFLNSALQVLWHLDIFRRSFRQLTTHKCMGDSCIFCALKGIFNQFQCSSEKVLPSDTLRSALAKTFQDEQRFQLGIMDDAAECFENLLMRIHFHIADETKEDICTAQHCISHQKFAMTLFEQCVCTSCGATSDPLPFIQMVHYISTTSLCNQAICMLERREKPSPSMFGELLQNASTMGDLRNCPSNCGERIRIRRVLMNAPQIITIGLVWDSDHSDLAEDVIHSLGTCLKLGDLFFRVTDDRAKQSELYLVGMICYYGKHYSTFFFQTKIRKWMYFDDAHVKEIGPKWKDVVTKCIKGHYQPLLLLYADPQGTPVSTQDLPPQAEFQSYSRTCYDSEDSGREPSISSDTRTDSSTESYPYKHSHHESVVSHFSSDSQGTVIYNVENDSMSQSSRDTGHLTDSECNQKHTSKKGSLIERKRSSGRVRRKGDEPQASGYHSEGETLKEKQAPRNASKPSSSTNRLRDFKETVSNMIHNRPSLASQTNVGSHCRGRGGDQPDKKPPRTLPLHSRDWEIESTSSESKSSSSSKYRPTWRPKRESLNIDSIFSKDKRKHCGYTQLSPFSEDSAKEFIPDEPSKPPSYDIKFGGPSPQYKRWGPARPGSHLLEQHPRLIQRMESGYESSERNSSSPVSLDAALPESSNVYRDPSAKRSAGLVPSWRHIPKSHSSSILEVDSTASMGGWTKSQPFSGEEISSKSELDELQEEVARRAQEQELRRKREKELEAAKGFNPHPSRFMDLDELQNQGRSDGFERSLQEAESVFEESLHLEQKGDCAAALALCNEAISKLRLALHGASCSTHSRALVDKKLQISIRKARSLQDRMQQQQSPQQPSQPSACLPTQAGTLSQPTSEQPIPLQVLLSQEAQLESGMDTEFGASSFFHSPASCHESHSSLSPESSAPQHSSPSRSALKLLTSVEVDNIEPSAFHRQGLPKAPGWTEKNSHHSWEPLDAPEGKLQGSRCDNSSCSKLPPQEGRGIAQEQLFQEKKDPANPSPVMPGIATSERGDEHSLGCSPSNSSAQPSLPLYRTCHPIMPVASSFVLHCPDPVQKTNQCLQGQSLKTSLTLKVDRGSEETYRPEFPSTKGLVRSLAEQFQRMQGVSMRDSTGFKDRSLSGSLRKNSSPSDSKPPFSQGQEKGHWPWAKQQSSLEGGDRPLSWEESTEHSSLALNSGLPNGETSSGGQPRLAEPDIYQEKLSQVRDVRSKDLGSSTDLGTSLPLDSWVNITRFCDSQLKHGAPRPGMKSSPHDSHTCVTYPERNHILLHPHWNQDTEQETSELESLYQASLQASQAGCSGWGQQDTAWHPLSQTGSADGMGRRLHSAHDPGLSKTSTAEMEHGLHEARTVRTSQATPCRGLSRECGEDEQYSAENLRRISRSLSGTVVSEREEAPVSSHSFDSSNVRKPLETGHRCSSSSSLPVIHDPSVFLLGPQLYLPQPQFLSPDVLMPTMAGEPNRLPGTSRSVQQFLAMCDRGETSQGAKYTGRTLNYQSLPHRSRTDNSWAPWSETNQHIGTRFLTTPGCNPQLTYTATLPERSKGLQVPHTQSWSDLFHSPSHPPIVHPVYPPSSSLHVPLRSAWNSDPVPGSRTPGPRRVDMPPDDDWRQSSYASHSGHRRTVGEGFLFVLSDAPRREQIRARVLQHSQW
USP46, sequence (P62068 whole entry): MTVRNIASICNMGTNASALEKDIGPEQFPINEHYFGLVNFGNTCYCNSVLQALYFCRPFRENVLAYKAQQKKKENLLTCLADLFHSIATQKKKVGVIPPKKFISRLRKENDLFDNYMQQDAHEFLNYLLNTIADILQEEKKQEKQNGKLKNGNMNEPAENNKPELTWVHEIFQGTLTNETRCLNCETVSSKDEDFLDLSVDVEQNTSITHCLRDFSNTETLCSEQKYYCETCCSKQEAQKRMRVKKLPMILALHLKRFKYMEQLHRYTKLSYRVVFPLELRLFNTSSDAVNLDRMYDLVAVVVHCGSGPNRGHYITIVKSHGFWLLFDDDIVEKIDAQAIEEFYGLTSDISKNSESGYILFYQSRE
USP9X, sequence (Q93008 whole entry): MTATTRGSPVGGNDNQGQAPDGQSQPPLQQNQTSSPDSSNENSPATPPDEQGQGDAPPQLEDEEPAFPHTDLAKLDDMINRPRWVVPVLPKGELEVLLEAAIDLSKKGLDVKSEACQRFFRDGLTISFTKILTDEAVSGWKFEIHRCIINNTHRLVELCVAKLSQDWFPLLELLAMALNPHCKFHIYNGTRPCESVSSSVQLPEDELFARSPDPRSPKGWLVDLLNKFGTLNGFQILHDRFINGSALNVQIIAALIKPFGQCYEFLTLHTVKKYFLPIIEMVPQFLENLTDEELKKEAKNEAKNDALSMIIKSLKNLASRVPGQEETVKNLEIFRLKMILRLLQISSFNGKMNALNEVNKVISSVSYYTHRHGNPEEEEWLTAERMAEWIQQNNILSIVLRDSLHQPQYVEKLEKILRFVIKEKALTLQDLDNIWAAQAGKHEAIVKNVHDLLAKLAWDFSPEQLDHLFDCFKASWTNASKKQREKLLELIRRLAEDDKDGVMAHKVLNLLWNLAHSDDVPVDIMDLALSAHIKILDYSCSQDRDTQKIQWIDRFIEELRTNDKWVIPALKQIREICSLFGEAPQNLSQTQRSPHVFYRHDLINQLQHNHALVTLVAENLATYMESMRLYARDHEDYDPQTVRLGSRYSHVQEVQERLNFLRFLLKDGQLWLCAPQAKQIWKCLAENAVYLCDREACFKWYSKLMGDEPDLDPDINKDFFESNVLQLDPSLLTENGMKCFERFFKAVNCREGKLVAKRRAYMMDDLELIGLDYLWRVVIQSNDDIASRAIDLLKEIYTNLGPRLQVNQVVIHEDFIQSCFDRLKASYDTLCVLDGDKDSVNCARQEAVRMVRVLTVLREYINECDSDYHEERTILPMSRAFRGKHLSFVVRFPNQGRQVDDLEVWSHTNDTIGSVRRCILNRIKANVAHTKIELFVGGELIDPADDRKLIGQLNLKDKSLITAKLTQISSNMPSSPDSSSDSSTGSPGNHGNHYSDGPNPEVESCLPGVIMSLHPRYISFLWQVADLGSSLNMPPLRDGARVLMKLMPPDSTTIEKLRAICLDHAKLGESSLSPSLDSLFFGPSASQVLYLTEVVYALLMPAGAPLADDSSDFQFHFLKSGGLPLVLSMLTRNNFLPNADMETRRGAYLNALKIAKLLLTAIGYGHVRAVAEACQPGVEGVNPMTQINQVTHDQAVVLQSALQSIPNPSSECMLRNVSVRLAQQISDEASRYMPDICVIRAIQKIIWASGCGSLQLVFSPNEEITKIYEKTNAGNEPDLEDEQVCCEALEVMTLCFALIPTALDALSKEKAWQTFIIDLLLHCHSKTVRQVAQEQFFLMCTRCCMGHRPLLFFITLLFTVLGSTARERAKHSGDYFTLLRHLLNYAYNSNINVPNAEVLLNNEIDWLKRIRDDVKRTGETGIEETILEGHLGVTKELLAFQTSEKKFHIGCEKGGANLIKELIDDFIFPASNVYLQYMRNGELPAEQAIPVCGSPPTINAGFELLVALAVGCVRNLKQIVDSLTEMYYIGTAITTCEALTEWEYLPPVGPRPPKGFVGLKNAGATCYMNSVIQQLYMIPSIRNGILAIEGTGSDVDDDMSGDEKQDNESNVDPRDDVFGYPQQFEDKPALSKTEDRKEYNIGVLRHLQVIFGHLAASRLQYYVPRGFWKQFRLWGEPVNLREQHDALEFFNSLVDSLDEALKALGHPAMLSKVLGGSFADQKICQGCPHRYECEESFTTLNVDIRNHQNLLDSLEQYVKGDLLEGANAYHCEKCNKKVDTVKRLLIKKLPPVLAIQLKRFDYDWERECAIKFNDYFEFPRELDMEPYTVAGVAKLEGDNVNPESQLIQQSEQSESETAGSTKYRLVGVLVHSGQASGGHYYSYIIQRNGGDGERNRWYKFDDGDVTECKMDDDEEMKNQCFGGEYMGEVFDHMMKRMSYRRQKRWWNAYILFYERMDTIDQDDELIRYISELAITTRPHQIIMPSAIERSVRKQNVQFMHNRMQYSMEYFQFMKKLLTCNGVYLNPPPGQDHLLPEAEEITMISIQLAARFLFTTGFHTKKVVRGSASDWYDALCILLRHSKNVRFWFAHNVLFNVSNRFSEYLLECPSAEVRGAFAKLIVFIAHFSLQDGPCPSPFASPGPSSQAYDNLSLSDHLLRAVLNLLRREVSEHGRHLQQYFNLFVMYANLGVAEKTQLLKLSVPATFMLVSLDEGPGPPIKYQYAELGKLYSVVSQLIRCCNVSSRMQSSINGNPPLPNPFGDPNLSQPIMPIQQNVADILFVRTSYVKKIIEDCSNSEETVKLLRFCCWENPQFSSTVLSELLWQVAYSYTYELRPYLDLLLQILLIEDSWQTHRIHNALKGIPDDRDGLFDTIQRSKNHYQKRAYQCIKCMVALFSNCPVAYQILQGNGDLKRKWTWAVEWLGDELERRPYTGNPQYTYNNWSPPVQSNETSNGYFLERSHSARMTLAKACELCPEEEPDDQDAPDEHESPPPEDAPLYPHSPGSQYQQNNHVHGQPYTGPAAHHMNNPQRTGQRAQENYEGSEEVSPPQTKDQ
UniProt O00487, sequence (O00487 whole entry): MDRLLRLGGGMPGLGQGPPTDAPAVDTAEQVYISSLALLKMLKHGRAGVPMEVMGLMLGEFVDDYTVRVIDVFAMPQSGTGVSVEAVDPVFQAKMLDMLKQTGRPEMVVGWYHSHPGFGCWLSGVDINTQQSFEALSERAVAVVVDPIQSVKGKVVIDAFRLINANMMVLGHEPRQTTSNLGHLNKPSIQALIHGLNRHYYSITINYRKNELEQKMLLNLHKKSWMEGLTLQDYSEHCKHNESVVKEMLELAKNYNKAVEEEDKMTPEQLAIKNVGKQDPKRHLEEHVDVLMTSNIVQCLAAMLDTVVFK

O=C(CCl)N1CCCCC12CCOCC2
inactive: USP42 -0.368 | USP46 -0.278 | USP47 -0.146 | USP48 -0.525 | USP5 -0.258 | USP54 0.442 | USP7 -0.511 | USP8 -0.237 | USP9X -0.584 | UniProt O00487 -0.282
